Where a name gives a salt, the structure may show the parent alone.
System: HL-1
Assay: relative cell viability (CellTiter-Glo) vs DMSO control (% of DMSO control); higher = more viable cells
Summary of the method: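 Cell viability was determined from CellTiter-Glo luminescence, expressed relative to vehicle-treated control cells. The cells were HL-1 mouse atrial cardiomyocytes, plated at 1000 cells per well in 384-well plates with compounds at 40, 200, 1000 or 5000 nM in 0.01% DMSO. One day after plating, they underwent 48 h of hypoxia (1% O2) in a hypoxic workstation followed by 24 h of reoxygenation in a normal incubator, or were kept in normoxia for an equal time.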

[1] = oxygen condition: hypoxia 48 h (1% O2) + reoxygenation 24 h, 40 nM
[2] = oxygen condition: hypoxia 48 h (1% O2) + reoxygenation 24 h, 200 nM
[3] = oxygen condition: hypoxia 48 h (1% O2) + reoxygenation 24 h, 1000 nM
[4] = oxygen condition: hypoxia 48 h (1% O2) + reoxygenation 24 h, 5000 nM
[5] = oxygen condition: normoxia 72 h, 40 nM
[6] = oxygen condition: normoxia 72 h, 200 nM
[7] = oxygen condition: normoxia 72 h, 1000 nM
[8] = oxygen condition: normoxia 72 h, 5000 nM

SMILES | relative cell viability [1] | relative cell viability [2] | relative cell viability [3] | relative cell viability [4] | relative cell viability [5] | relative cell viability [6] | relative cell viability [7] | relative cell viability [8]
CC(COc1ccccc1)N(CCCl)Cc1ccccc1 (centres undefined) [Phenoxybenzamine HCl] | 101 | 97.6 | 93.1 | 95.4 | 101 | 101 | 91.5 | 107
COc1cc2c(cc1OC)CC(=O)N(CCCN(C)C[C@H]1Cc3cc(OC)c(OC)cc31)CC2 [Ivabradine HCl] | 108 | 106 | 107 | 106 | 105 | 106 | 102 | 106
COCCCOc1cc(C[C@@H](C[C@H](N)[C@@H](O)C[C@H](C(=O)NCC(C)(C)C(N)=O)C(C)C)C(C)C)ccc1OC [Aliskiren hemifumarate] | 94.1 | 97.2 | 92.3 | 107 | 95.9 | 102 | 101 | 107
OC(CCN1CCCCC1)(c1ccccc1)C1CC2C=CC1C2 (centres undefined) [Biperiden HCl] | 106 | 104 | 93.9 | 108 | 106 | 106 | 106 | 100
CC(C)CC(N)=O [Isovaleramide] | 96.1 | 91.3 | 96.4 | 112 | 96.3 | 90.2 | 87.8 | 104
CN(C)CCCN1c2ccccc2Sc2ccc(Cl)cc21 [Chlorpromazine] | 104 | 103 | 106 | 107 | 97.1 | 100 | 106 | 117
O=C(O)[C@H](CC(=O)N1C[C@H]2CCCC[C@H]2C1)Cc1ccccc1 [Mitiglinide calcium] | 108 | 101 | 99.7 | 108 | 101 | 102 | 104 | 110
C#Cc1cccc(Nc2ncnc3cc(OCCOC)c(OCCO)cc23)c1 | 100 | 106 | 107 | 109 | 111 | 104 | 105 | 121
CCOCC(O)COc1ccc(NC(=O)CC[S+](C)C)cc1 (centres undefined) [Suplatast tosylate] | 106 | 103 | 99.4 | 107 | 101 | 101 | 108 | 120
COc1cc2ncnc(Nc3ccc(F)c(Cl)c3)c2cc1OCCCN1CCOCC1 [Gefitinib] | 106 | 114 | 122 | 100 | 101 | 112 | 99.4 | 100
CN(Cc1cnc2nc(N)nc(N)c2n1)c1ccc(C(=O)N[C@@H](CCC(=O)O)C(=O)O)cc1 [Abitrexate] | 75.8 | 51.7 | 42.5 | 42 | 58.2 | 52.2 | 41.8 | 43.9
C[C@]12CC[C@H](O)CC1=CC[C@@H]1[C@@H]2CC[C@]2(C)C(c3cccnc3)=CC[C@@H]12 [Abiraterone] | 74.6 | 72.2 | 86.7 | 116 | 61.2 | 67.9 | 78.7 | 112
NS(=O)(=O)c1cc2c(cc1Cl)NCNS2(=O)=O [Hydrochlorothiazide] | 103 | 106 | 110 | 106 | 110 | 107 | 107 | 115
CC1(C)S[C@@H]2[C@H](NC(=O)[C@H](NC(=O)N3CCNC3=O)c3ccccc3)C(=O)N2[C@H]1C(=O)O [Azlocillin sodium salt] | 102 | 102 | 106 | 110 | 101 | 104 | 112 | 116
C=C1CC[C@H](O)C/C1=C/C=C1\CCC[C@]2(C)[C@@H]([C@H](C)CCCC(C)(C)O)CC[C@@H]12 [Calcifediol] | 112 | 106 | 106 | 109 | 103 | 104 | 114 | 117
CN[C@@H]1[C@H](O)[C@H](NC)[C@H]2O[C@@]3(O)C(=O)C[C@@H](C)O[C@H]3O[C@@H]2[C@H]1O [Spectinomycin  hydrochloride] | 105 | 102 | 102 | 109 | 107 | 86.5 | 101 | 101
NC(=O)c1cccnc1 [Nicotinamide] | 95.4 | 97.2 | 98.5 | 104 | 96.7 | 103 | 95.5 | 102
O=C(CCCN1CCC(O)(c2ccc(Cl)cc2)CC1)c1ccc(F)cc1 [Haloperidol] | 101 | 99.4 | 102 | 101 | 92.8 | 98 | 100 | 98.5
C[C@H](CCC(=O)O)[C@H]1CC[C@H]2[C@@H]3[C@@H](O)C[C@@H]4C[C@H](O)CC[C@]4(C)[C@H]3CC[C@]12C [Ursodiol] | 103 | 106 | 118 | 106 | 99.7 | 105 | 119 | 108
Cc1ncc(CO)c(CO)c1O [Pyridoxine hydrochloride] | 102 | 101 | 103 | 109 | 99.7 | 100 | 103 | 114
CCN(CC)CCOC(=O)c1ccc(N)cc1 [Procaine] | 100 | 102 | 109 | 108 | 105 | 104 | 105 | 110
NC(=O)N1c2ccccc2CC(=O)c2ccccc21 [Oxcarbazepine] | 104 | 105 | 116 | 102 | 108 | 127 | 116 | 109

SMILES | relative cell viability [1] | relative cell viability [2] | relative cell viability [3] | relative cell viability [4] | relative cell viability [5] | relative cell viability [6] | relative cell viability [7] | relative cell viability [8]
CC1(C)Cc2c(-c3ccccc3)c(-c3ccc(Cl)cc3)c(CC(=O)O)n2C1 [Licofelone] | 97.3 | 94.8 | 97.1 | 105 | 92.9 | 96.5 | 93.5 | 108
CC1(C)[C@@H](OC(=O)CCC(=O)O)CC[C@]2(C)[C@H]3C(=O)C=C4[C@@H]5C[C@@](C)(C(=O)O)CC[C@]5(C)CC[C@@]4(C)[C@]3(C)CC[C@@H]12 [Carbenoxolone Sodium] | 94.3 | 103 | 100 | 108 | 93.6 | 102 | 102 | 107
Cc1ccccc1C(=O)Nc1ccc(C(=O)N2CCCC(O)c3cc(Cl)ccc32)c(C)c1 (centres undefined) [Tolvaptan] | 97.3 | 104 | 104 | 110 | 96.7 | 104 | 106 | 108
Nc1nnc(-c2cccc(Cl)c2Cl)c(N)n1 [Lamotrigine] | 107 | 102 | 108 | 117 | 106 | 96.1 | 115 | 117
CC1(C)S[C@@H]2[C@H](NC(=O)[C@H](N)c3ccc(O)cc3)C(=O)N2[C@H]1C(=O)O [Amoxicillin] | 104 | 103 | 111 | 114 | 104 | 100 | 106 | 108
C=C1CC[C@H](O)C/C1=C/C=C1\CCC[C@]2(C)[C@@H]([C@H](C)/C=C/[C@H](C)C(C)C)CC[C@@H]12 [Vitamin D2] | 102 | 99.8 | 111 | 112 | 107 | 105 | 109 | 110
CCC(=O)O[C@]1(C(=O)CCl)[C@@H](C)C[C@H]2[C@@H]3CCC4=CC(=O)C=C[C@]4(C)[C@@]3(F)[C@@H](O)C[C@@]21C [Clobetasol propionate] | 98.2 | 94.4 | 94.5 | 97.3 | 92.3 | 90.1 | 88.3 | 94.5
C[C@]12CC[C@@H]3c4ccc(O)cc4CC[C@H]3[C@@H]1CCC2=O [Estrone] | 102 | 107 | 107 | 109 | 102 | 105 | 107 | 115
CCCc1cc(=O)[nH]c(=S)[nH]1 [Propylthiouracil] | 106 | 105 | 107 | 120 | 99.3 | 108 | 107 | 110
COC(=O)CCc1ccc(OCC(O)CNC(C)C)cc1 (centres undefined) [Esmolol HCl] | 103 | 104 | 105 | 80.4 | 104 | 104 | 108 | 112
CN1CCN(CCCN2c3ccccc3Sc3ccc(C(F)(F)F)cc32)CC1 [Trifluoperazine 2HCl] | 102 | 103 | 105 | 114 | 107 | 106 | 103 | 112
CN1CCC(=C2c3ccccc3C=Cc3ccccc32)CC1 [Cyproheptadine HCl] | 97.1 | 95.8 | 102 | 110 | 100 | 98.1 | 102 | 118
C[C@@H](CN1CC(=O)NC(=O)C1)N1CC(=O)NC(=O)C1 [Dexrazoxane Hydrochloride] | 98.2 | 105 | 104 | 106 | 101 | 96.3 | 92.8 | 94.8
c1ccc2c(CC3=NCCN3)cccc2c1 [Naphazoline hydrochloride] | 97.8 | 111 | 106 | 109 | 98.8 | 102 | 106 | 102
CNCCC(Oc1ccc(C(F)(F)F)cc1)c1ccccc1 (centres undefined) [Fluoxetine  HCl] | 103 | 109 | 114 | 110 | 104 | 114 | 106 | 114
CCCN(CCC)CCc1cccc2c1CC(=O)N2 [Ropinirole HCl] | 109 | 117 | 106 | 114 | 107 | 104 | 107 | 110
CN(CCOc1ccc(NS(C)(=O)=O)cc1)CCc1ccc(NS(C)(=O)=O)cc1 [Dofetilide] | 102 | 99.8 | 99.2 | 112 | 101 | 109 | 106 | 107
Cc1cn(-c2cc(NC(=O)c3ccc(C)c(Nc4nccc(-c5cccnc5)n4)c3)cc(C(F)(F)F)c2)cn1 [Nilotinib] | 101 | 81.4 | 107 | 111 | 105 | 104 | 104 | 108
Cc1c(OCC(F)(F)F)ccnc1C[S@@+]([O-])c1nc2ccccc2[nH]1 [Dexlansoprazole] | 105 | 101 | 107 | 105 | 101 | 97.7 | 104 | 91.9
NC12CC3CC(CC(C3)C1)C2 [Amantadine hydrochloride] | 107 | 110 | 93.3 | 32.7 | 102 | 101 | 101 | 84.9
CC[C@]1(O)C[C@@H]2CN(CCc3c([nH]c4ccccc34)[C@@](C(=O)OC)(c3cc4c(cc3OC)N(C)[C@H]3[C@@](O)(C(=O)OC)[C@H](OC(C)=O)[C@]5(CC)C=CCN6CC[C@]43[C@@H]65)C2)C1 [Vinblastine] | 35.3 | 41.6 | 43.5 | 37.2 | 28 | 32.3 | 36 | 35.9

Source: the supplement of paper PMC8371130
